Reference: publication PMC8384837, “Expanding the binding specificity for RNA recognition by a PUF domain”

How the values were obtained:
Assay in all cases: yeast three-hybrid, YBZ-1, SC-Leu-His + 0.5 mM 3-AT, 4 days
Conditions in all cases: tags: N-Gal4 AD-HA kept; label: inside an RPR1-promoter hybrid RNA with tandem MS2 sites; ssRNA
PUM1 PUF domain R5-DFL = PUM1 PUF domain R5-DFL (Homo sapiens, UniProt Q14671 828-1176, C1007D;R1008F;Q1011L)
In short: (§1)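 A centromeric plasmid in strain YBZ-1 co-expressed Pumilio-1 PUF domain libraries, randomized at the three base-contacting residues of each repeat, with matching RNA elements; the strain carries a LexA–MS2 coat fusion and a HIS3 reporter. After four days on SC-Leu (input) or SC-Leu-His + 0.5 mM 3-AT (selection), the repeat regions were PCR-amplified and Illumina-sequenced. The interaction score is the log change in variant frequency from input to selection, using log2 and a pseudocount of 1 where absent.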

PUM1 PUF domain R4-CLQ = PUM1 PUF domain R4-CLQ (Homo sapiens, UniProt Q14671 828-1176, N971C;H972L)
In short: as §1

PUM1 PUF domain R6-HFL = target: T1, PUM1 PUF domain R6-HFL (Homo sapiens, UniProt Q14671 828-1176, N1043H;Y1044F;Q1047L)
T1 sequence: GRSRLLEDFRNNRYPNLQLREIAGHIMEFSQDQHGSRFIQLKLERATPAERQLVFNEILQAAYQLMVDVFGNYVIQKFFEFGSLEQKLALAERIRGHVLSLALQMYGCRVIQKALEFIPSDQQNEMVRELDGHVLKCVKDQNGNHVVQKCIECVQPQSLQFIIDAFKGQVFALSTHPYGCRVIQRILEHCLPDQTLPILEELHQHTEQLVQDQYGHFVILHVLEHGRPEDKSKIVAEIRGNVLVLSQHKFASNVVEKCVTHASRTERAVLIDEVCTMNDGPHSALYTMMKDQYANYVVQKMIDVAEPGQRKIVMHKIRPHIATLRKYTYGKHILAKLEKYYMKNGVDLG
In short: as §1

PUM1 PUF domain R5-HNR = PUM1 PUF domain R5-HNR (Homo sapiens, UniProt Q14671 828-1176, C1007H;R1008N;Q1011R)
In short: as §1

PUM1 PUF domain R7-GQR = PUM1 PUF domain R7-GQR (Homo sapiens, UniProt Q14671 828-1176, S1079G;N1080Q;E1083R)
In short: as §1

PUM1 PUF domain R7-EFR = PUM1 PUF domain R7-EFR (Homo sapiens, UniProt Q14671 828-1176, S1079E;N1080F;E1083R)
In short: as §1

PUM1 PUF domain R1-SPE = PUM1 PUF domain R1-SPE (Homo sapiens, UniProt Q14671 828-1176, R864P;Q867E)
In short: as §1

PUM1 PUF domain R1-RCV = PUM1 PUF domain R1-RCV (Homo sapiens, UniProt Q14671 828-1176, S863R;R864C;Q867V)
In short: as §1

PUM1 PUF domain R1-KLE = PUM1 PUF domain R1-KLE (Homo sapiens, UniProt Q14671 828-1176, S863K;R864L;Q867E)
In short: as §1

PUM1 PUF domain R3-FCV = PUM1 PUF domain R3-FCV (Homo sapiens, UniProt Q14671 828-1176, C935F;R936C;Q939V)
In short: as §1

PUM1 PUF domain R3-FRM = PUM1 PUF domain R3-FRM (Homo sapiens, UniProt Q14671 828-1176, C935F;Q939M)
In short: as §1

PUM1 PUF domain R4-FAA = PUM1 PUF domain R4-FAA (Homo sapiens, UniProt Q14671 828-1176, N971F;H972A;Q975A)
In short: as §1

PUM1 PUF domain R4-PHC = PUM1 PUF domain R4-PHC (Homo sapiens, UniProt Q14671 828-1176, N971P;Q975C)
In short: as §1

PUM1 PUF domain R4-QHK = PUM1 PUF domain R4-QHK (Homo sapiens, UniProt Q14671 828-1176, N971Q;Q975K)
In short: as §1

PUM1 PUF domain R5-SGG = PUM1 PUF domain R5-SGG (Homo sapiens, UniProt Q14671 828-1176, C1007S;R1008G;Q1011G)
In short: as §1

PUM1 PUF domain R5-RQL = PUM1 PUF domain R5-RQL (Homo sapiens, UniProt Q14671 828-1176, C1007R;R1008Q;Q1011L)
In short: as §1

PUM1 PUF domain R3-RQW = PUM1 PUF domain R3-RQW (Homo sapiens, UniProt Q14671 828-1176, C935R;R936Q;Q939W)
In short: as §1

GGCUAGAACUAGUGGAUCCCCCGGCGCCCGGCGGCUCGAGCCCGGGUAAGUGUAAAUAGUCUGCAUGCCGCCGGGCGCCAUGCCUGCAGGUCGACUCUAGAAAACAUG
binding signal (PUM1 PUF domain R5-DFL): 3.51 log2 enrichment (interaction score) | binding signal (PUM1 PUF domain R4-CLQ): 3.83 log2 enrichment (interaction score) | binding signal (PUM1 PUF domain R6-HFL): 2.57 log2 enrichment (interaction score)

GGCUAGAACUAGUGGAUCCCCCGGCGCCCGGCGGCUCGAGCCCGGGUAAGUGUUAAUAGUCUGCAUGCCGCCGGGCGCCAUGCCUGCAGGUCGACUCUAGAAAACAUG
binding signal (PUM1 PUF domain R5-HNR): 4.6 log2 enrichment (interaction score)

GGCUAGAACUAGUGGAUCCCCCGGCGCCCGGCGGCUCGAGCCCGGGUAAGUUUAAAUAGUCUGCAUGCCGCCGGGCGCCAUGCCUGCAGGUCGACUCUAGAAAACAUG
binding signal (PUM1 PUF domain R7-GQR): 2.78 log2 enrichment (interaction score) | binding signal (PUM1 PUF domain R7-EFR): 2.09 log2 enrichment (interaction score)

GGCUAGAACUAGUGGAUCCCCCGGCGCCCGGCGGCUCGAGCCCGGGUAAGUGUAAAUUGUCUGCAUGCCGCCGGGCGCCAUGCCUGCAGGUCGACUCUAGAAAACAUG
binding signal (PUM1 PUF domain R1-SPE): 2.78 log2 enrichment (interaction score) | binding signal (PUM1 PUF domain R1-RCV): 1.82 log2 enrichment (interaction score) | binding signal (PUM1 PUF domain R1-KLE): 4.05 log2 enrichment (interaction score)

GGCUAGAACUAGUGGAUCCCCCGGCGCCCGGCGGCUCGAGCCCGGGUAAGUGUAAGUAGUCUGCAUGCCGCCGGGCGCCAUGCCUGCAGGUCGACUCUAGAAAACAUG
binding signal (PUM1 PUF domain R3-FCV): 4.56 log2 enrichment (interaction score) | binding signal (PUM1 PUF domain R3-FRM): 5.33 log2 enrichment (interaction score)

GGCUAGAACUAGUGGAUCCCCCGGCGCCCGGCGGCUCGAGCCCGGGUAAGUGUAUAUAGUCUGCAUGCCGCCGGGCGCCAUGCCUGCAGGUCGACUCUAGAAAACAUG
binding signal (PUM1 PUF domain R4-FAA): 2.2 log2 enrichment (interaction score) | binding signal (PUM1 PUF domain R4-PHC): 4.13 log2 enrichment (interaction score)

GGCUAGAACUAGUGGAUCCCCCGGCGCCCGGCGGCUCGAGCCCGGGUAAGUCUAAAUAGUCUGCAUGCCGCCGGGCGCCAUGCCUGCAGGUCGACUCUAGAAAACAUG
binding signal (PUM1 PUF domain R7-EFR): 2.21 log2 enrichment (interaction score)

GGCUAGAACUAGUGGAUCCCCCGGCGCCCGGCGGCUCGAGCCCGGGUAAGUGUACAUAGUCUGCAUGCCGCCGGGCGCCAUGCCUGCAGGUCGACUCUAGAAAACAUG
binding signal (PUM1 PUF domain R4-QHK): 3.41 log2 enrichment (interaction score) | binding signal (PUM1 PUF domain R4-PHC): 3.16 log2 enrichment (interaction score)

GGCUAGAACUAGUGGAUCCCCCGGCGCCCGGCGGCUCGAGCCCGGGUAAGUGUGAAUAGUCUGCAUGCCGCCGGGCGCCAUGCCUGCAGGUCGACUCUAGAAAACAUG
binding signal (PUM1 PUF domain R5-SGG): 3.53 log2 enrichment (interaction score)

GGCUAGAACUAGUGGAUCCCCCGGCGCCCGGCGGCUCGAGCCCGGGUAAGUGUCAAUAGUCUGCAUGCCGCCGGGCGCCAUGCCUGCAGGUCGACUCUAGAAAACAUG
binding signal (PUM1 PUF domain R5-RQL): 2.74 log2 enrichment (interaction score)

GGCUAGAACUAGUGGAUCCCCCGGCGCCCGGCGGCUCGAGCCCGGGUAAGUGUAAUUAGUCUGCAUGCCGCCGGGCGCCAUGCCUGCAGGUCGACUCUAGAAAACAUG
binding signal (PUM1 PUF domain R3-FRM): 0.74 log2 enrichment (interaction score) | binding signal (PUM1 PUF domain R3-RQW): 2.52 log2 enrichment (interaction score)

GGCUAGAACUAGUGGAUCCCCCGGCGCCCGGCGGCUCGAGCCCGGGUAAGUGUAAAUCGUCUGCAUGCCGCCGGGCGCCAUGCCUGCAGGUCGACUCUAGAAAACAUG
binding signal (PUM1 PUF domain R1-RCV): 3.67 log2 enrichment (interaction score) | binding signal (PUM1 PUF domain R1-KLE): 3.36 log2 enrichment (interaction score)
